Laboratory results as given in PubChem BioAssay AID1963316 (National Center for Advancing Translational Sciences (NCATS), 2024).
Records with an inconclusive call do not appear. Active and inactive are the calls of the source. Calls come from the whole dose curve.

molecular target: Tyrosine-protein kinase ABL1 (Homo sapiens) (UniProt P00519); assay: ABL1 kinase (ABL1-N-HiBiT) SDR gain of signal screen - plus ATP; conditions: purified ABL1-N-HiBiT enzyme, HiBiT luminescence with 50 uM ATP, 30 min; series mostly up to 57.5 µM; signal gain, positive = increase: at the top concentration
Description: National Center for Advancing Translational Sciences (NCATS),
National Institute of Health (NIH), Maryland
Discovery and optimization of novel protein-binding ligands underlies many of the methods and applications of biology, drug discovery, clinical diagnostics, and environmental toxicology. Assays for detecting the interaction of, for example, a molecule with a macromolecular target also referred to here as the target of interest (TOI) is dependent on a compatible output technology. Depending on the nature and knowledge surrounding the TOI, whether a receptor, enzyme, regulatory subunit or scaffold, or a sequence-defined nucleic acid folded into a complex tertiary structure, assay strategies can vary widely.
Here we exploit ligand-biased changes in the structural dynamics of the target protein to control reporter alpha complementation allowing a non-competitive, non-functional, non-separation measure of ligand-target interaction.
Secondly, we show the specificity and sensitivity of the SDR for the Abelson tyrosine kinase (ABL1) compared to the serine/threonine protein kinase A, using an enriched chemical library of 128 compounds selected, in part, for activity annotated with ABL1 kinase activity using the Pharos database (3).
(1) A. S. Dixon et al., NanoLuc Complementation Reporter Optimized for Accurate Measurement of Protein Interactions in Cells. ACS Chem Biol 11, 400-408 (2016).
Chemistry & Biology, 19, 1060 - 1072 (2012).
(3) K. J. Kelleher et al., Pharos 2023: an integrated resource for the understudied human proteome. Nucleic Acids Res 51, D1405-D1416 (2023).
PROTOCOL TABLE (as described by Inglese J, Shamu CE and Guy RK. 2007)
SEQUENCE No. (e.g., 1, 2, 3, etc.); […] (e.g., C. elegans, Compounds, Incubation, Read, etc.); VALUE and DESCRIPTION.
1. Reagent. Dispense 4 uL ABL1-N-HiBiT enzyme per well at a final enzyme concentration of 10 nM in buffer with 50 uM ATP (SDR assay) into columns 2-48 of four replicate Greiner 1536-well white, solid bottom high base, medium plates per assay. Dispense respective buffer without enzyme at 4 uL/well in column 1 of assay plates using BioRaptr 2.
2. Compounds. Library compounds added at 23 nL/well by pin transfer. DMSO neutral control and imatinib positive control added at 25 nL/well, transfer by Mosquito dispenser.
3. Incubation. Incubate enzyme and compounds at room temperature for 30 min, protected from light.
4. Reagent. (SDR assay) Add 3 uL/well of Nano-Glo HiBiT reagent (Promega) to assay plates with ATP.
5. Incubation. (SDR assay) Incubate enzyme solution and HiBiT reagent at room temperature for 10 min, protect from light.
6. Detector. (SDR assay) Luminescence measured using CCD-based camera (ViewLux) with settings as follows: Exposure, 1 sec; Gain, High; Speed, Slow; Binning, 2X.
Inglese J, Shamu CE and Guy RK, Reporting data from high throughput screening of small molecule libraries, Nature Chemical Biology, 2007, 3(8): 438-441. doi.org/10.1038/nchembio0807-438.

Chain of Tyrosine-protein kinase ABL1 (Homo sapiens) (P00519 whole entry, looked up): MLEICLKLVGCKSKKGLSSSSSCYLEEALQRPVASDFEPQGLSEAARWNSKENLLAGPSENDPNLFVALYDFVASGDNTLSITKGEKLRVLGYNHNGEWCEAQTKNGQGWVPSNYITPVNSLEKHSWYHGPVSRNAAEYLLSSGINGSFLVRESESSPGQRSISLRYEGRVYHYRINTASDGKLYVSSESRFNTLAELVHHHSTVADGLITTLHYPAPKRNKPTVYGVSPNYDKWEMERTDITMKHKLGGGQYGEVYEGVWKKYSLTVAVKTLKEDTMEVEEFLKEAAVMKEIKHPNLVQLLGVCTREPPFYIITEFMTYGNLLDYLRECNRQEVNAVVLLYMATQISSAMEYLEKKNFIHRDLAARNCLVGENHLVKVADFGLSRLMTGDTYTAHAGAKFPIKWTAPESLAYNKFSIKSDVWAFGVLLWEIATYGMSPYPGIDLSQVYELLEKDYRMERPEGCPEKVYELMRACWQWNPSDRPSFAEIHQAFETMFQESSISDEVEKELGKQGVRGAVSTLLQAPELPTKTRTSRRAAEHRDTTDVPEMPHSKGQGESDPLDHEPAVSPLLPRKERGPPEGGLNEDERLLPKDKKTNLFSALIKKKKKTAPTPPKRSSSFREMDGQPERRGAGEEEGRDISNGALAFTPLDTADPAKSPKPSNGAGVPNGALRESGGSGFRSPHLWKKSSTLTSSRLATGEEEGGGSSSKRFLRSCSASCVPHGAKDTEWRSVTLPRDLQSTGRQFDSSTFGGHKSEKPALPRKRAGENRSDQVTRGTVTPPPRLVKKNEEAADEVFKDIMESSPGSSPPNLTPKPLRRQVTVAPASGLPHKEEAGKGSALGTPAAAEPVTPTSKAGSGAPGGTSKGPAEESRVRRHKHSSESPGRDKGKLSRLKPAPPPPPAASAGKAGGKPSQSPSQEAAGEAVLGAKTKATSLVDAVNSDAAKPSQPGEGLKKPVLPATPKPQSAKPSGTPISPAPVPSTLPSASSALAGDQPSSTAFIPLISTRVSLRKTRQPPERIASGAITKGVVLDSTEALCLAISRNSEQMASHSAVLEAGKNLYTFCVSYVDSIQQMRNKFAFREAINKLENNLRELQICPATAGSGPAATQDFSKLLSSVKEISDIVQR

Row | Structure (SMILES) | signal gain, positive = increase | Potency
1 | C=CC(=O)N1CCC[C@@H](n2nc(-c3cccc(C(=O)Nc4ccc(C(C)C)c(C)c4)c3)c3c(N)ncnc32)C1 | 9.15% (inactive) | 
2 | O=C(NOCC(O)CO)c1cc(Br)c(F)c(F)c1Nc1ccc(I)cc1F (stereo not given) | -8.89% (inactive) | 
3 | NC1CCC(Nc2nc(Nc3ccc(C(=O)N4CCCCC4)cc3)c3ncn(-c4cccc(F)c4)c3n2)CC1 (stereo not given) |  | 2.11 µM (active)
4 | CC(C)CCN1c2nc(Nc3cc(F)c(O)c(F)c3)ncc2N(C)C(=O)C1C (stereo not given) | 3.93% (inactive) | 
5 | O=C(NC1CCNCC1)c1[nH]ncc1NC(=O)c1c(Cl)cccc1Cl | -1.94% (inactive) | 
6 | O=C1CCC(N2C(=O)c3ccccc3C2=O)C(=O)N1 (stereo not given) | -4.35% (inactive) | 
7 | COc1cc(NC(=O)c2cccc(-n3cc(NC(=O)Nc4cccc(C)c4)cn3)c2)cc(OC)c1OC | -0.0246% (inactive) | 
8 | Cc1cc(F)ccc1-c1nc(NC(CO)CO)nc2c1ccc(=O)n2-c1c(F)cccc1F | -1.35% (inactive) | 
9 | N#Cc1ccc2ncnc(NCCc3ccccc3)c2c1 | 1.28% (inactive) | 
10 | CCOc1ccn(-c2ccc(F)cc2)c(=O)c1C(=O)Nc1ccc(Oc2ccnc(N)c2Cl)c(F)c1 |  | 15.4 µM (active)
11 | CCN1C(=O)CNc2ncc(-c3ccc(-c4ncn[nH]4)nc3C)nc21 | 3.79% (inactive) | 
12 | Cc1ccc(NC(=O)N2CCN(c3nc(N)nc4sc(-c5cccnc5)nc34)CC2)cc1 | 2.63% (inactive) | 
13 | CC(C)(C)n1nc(-c2cccc3ccccc23)c2c(N)ncnc21 | 7.72% (inactive) | 
14 | Cc1cc(Nc2ncc3c(n2)N(C)C(=O)N(c2cc(NC(=O)c4cccc(C(F)(F)F)c4)ccc2C)C3)n(C)n1 | 16.5% (inactive) | 
15 | Cc1cc(O)c2c(c1)C(=O)c1cc(O)cc(O)c1C2=O | -9.42% (inactive) | 
16 | O=C(Nc1cc(C(F)(F)F)ccc1N1CCCCC1)c1ccncc1 | -3.5% (inactive) | 
17 | Cc1cccc(/C=N/Nc2cc(N3CCOCC3)nc(OCCc3ccccn3)n2)c1 | -2.29% [at 46 µM] (inactive) | 
18 | Cc1ccc(NC(=O)c2ccc(CN3CCN(C)CC3)cc2)cc1Nc1nc(-c2cccnc2)cs1 | 8.88% (inactive) | 
19 | Cc1ccccc1-n1c([C@H](C)Nc2nc(N)nc3nc[nH]c23)nc2cccc(C)c2c1=O | -3.12% (inactive) | 
20 | Nc1nc(Nc2ccc(S(N)(=O)=O)cc2)n(C(=S)Nc2c(F)cccc2F)n1 |  | 1.26 µM (active)

Row | Structure (SMILES) | signal gain, positive = increase | Potency
21 | CCCS(=O)(=O)Nc1ccc(F)c(C(=O)c2c[nH]c3ncc(Cl)cc23)c1F | 12.5% (inactive) | 
22 | Cc1[nH]c(/C=C2\C(=O)Nc3ccc(S(=O)(=O)Cc4c(Cl)cccc4Cl)cc32)c(C)c1C(=O)N1CCC[C@@H]1CN1CCCC1 | -5.47% (inactive) | 
23 | COc1cc(N2CCC(O)CC2)ccc1Nc1nc(Nc2ccccc2S(=O)(=O)C(C)C)c2[nH]cnc2n1 | 9.23% (inactive) | 
24 | CNS(=O)(=O)c1ccc2c(c1)/C(=C/c1[nH]c3c(c1CCCN1CCN(C)CC1)CCCC3)C(=O)N2 |  | 1.77 µM (active)
25 | CCNC(=O)Nc1ccc(-c2nc3c(c(N4CCOC[C@@H]4C)n2)CCN(c2ncccn2)C3)cc1 | -2.51% (inactive) | 
26 | Cn1cc(-c2cc3c(N4CCN(c5ncc([C@@](C)(N)c6ccc(F)cc6)cn5)CC4)ncnn3c2)cn1 |  | 10.3 µM (active)
27 | Cc1[nH]nc2ncc(C(=O)N3CCC[C@H]3c3ccc(Cl)cc3)cc12 | 1.86% (inactive) | 
28 | Cc1c(Cl)cccc1S(=O)(=O)Nc1nc(NCCc2ccccc2)nc2c1CN(Cc1ccccc1)CC2 | -8.84% (inactive) | 
29 | NC1(C(=O)N[C@@H](CCO)c2ccc(Cl)cc2)CCN(c2ncnc3[nH]ccc23)CC1 | 11.3% (inactive) | 
30 | CCN1CCN(Cc2ccc(NC(=O)c3ccc(C)c(NC(=O)c4cncc(-c5cccs5)c4)c3)cc2C(F)(F)F)CC1 | 6.84% (inactive) | 
31 | Cn1ncc(NC(=O)c2nc(-c3c(F)cccc3F)sc2N)c1N1CC[C@@H](N)[C@H](F)CC1 | 1.32% (inactive) | 
32 | Nc1nc(NCCNc2ncc(-n3ccnc3)c(-c3ccc(Cl)cc3Cl)n2)ccc1[N+](=O)[O-] | -26.8% (inactive) | 
33 | O=C1C(c2c(O)[nH]c3ccccc23)=Nc2ccccc21 | 0.117% (inactive) | 
34 | O=c1c(O)c(-c2ccc(O)c(O)c2)oc2cc(O)cc(O)c12 | 6.27% (inactive) | 
35 | COc1ccc(S(=O)(=O)N(C(C)=O)c2ccccc2/C=C/c2cc[n+]([O-])cc2)cc1 | -0.277% (inactive) | 
36 | Cn1sc(=O)n(Cc2ccccc2)c1=O | -6.97% (inactive) | 
37 | C[C@@H]1CN(CC(=O)Nc2ccc3c(c2)Cc2cccc(-c4cc(=O)cc(N5CCOCC5)o4)c2S3)C[C@H](C)O1 | -5.71% (inactive) | 
38 | Cc1nc2ccc(-n3ncc(C(=O)c4cc5ccccc5[nH]4)c3N)cc2[nH]1 | 5.17% (inactive) | 
39 | COc1ccc(CNC(=O)Nc2ncc([N+](=O)[O-])s2)cc1 | -6.68% (inactive) | 
40 | C=CC(=O)Nc1cccc(Oc2nc(Nc3ccc(N4CCN(C)CC4)cc3OC)ncc2Cl)c1 | 0.255% (inactive) | 
